Screens as filed in PubChem.
Hits are enriched below; roughly 31% of the tested compounds scored in any of these assays.
CYP2C19 act – cytochrome P450 2C19 (human) activation; P33261; recombinant CYP2C19, luciferin-H EGE luminescence; hits give high values; 0 = fully inhibited enzyme, 1 = untreated enzyme; activation factor at 5 µM; 96,000 tested, under 10 active;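 active means activation factor of at least 2 at 5 µM in the primary screen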
PLAP activator – activators of human placental alkaline phosphatase | P05187 | purified PLAP enzyme, luminescent substrate read-out; hits give high values | activation fold at 20 µM | 1.2% of 96,000 active | AID 696; in the data active means activation fold above about 2
CYP2C19 inhib – blocks human cytochrome P450 2C19. P33261. CYP2C19 Supersomes, luciferin-H EGE luminescence, 30 min. inhibition, % at 5 µM. 21% of 96,000 active;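 active means CYP2C19 inhibition above a set limit at 5 µM in the primary screen, cut at about 50% in these data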
CYP2C9 inhib – human CYP2C9 inhibition | P11712 | CYP2C9 Supersomes, luciferin-H conversion, luminescence | inhibition, % at 5 µM | 20% of 96,000 active | AID 777;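 active means blocking of liver enzyme CYP2C9 beyond about 50% at 5 µM, limit read from the data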
Target sequence (P11712 whole entry, looked up): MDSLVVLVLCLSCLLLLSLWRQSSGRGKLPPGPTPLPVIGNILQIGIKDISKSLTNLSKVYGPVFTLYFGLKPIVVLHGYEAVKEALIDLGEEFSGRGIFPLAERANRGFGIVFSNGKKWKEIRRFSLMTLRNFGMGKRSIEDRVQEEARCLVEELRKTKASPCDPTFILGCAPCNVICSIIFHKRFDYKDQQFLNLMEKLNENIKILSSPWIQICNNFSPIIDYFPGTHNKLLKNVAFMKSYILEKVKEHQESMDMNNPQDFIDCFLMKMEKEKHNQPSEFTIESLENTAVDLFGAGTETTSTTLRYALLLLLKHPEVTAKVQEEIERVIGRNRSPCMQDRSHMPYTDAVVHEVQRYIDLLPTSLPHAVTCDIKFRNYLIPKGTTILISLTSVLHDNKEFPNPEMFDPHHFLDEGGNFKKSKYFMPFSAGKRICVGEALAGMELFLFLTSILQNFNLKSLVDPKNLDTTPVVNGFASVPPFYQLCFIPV
CYP2C9 activ – activators of human CYP2C9; P11712; recombinant CYP2C9, luciferin-H conversion, luminescence; hits give high values; factor 1 = untreated enzyme, 0 = blocked; activation factor at 5 µM; 1.4% of 96,000 active;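 active means activation factor of 2 or more for CYP2C9 at a 5 µM dose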
A number is an active result; 0 = inactive; ! = not confirmed by another sample.

SMILES	CYP2C19 act	PLAP activator	CYP2C19 inhib	CYP2C9 inhib	CYP2C9 activ
CCn1c(CSc2nc(C)cc(C)n2)nnc1SCC(=O)N1CCCc2ccccc21	0	0	0	0	0
COc1ccc(CCCC(=O)NC2CCCCC2)cc1	0	0	0	0	0
O/N=C/c1cn(-c2ccccc2)nc1-c1ccc2c(c1)OCCO2	0	0	0	52.8	0
Cc1ccc(-n2c(Cn3nc(C(F)F)cc3C(F)F)n[nH]c2=S)cc1	0	0	0	0	0
C=CCOc1c(Cl)cc(CNCCC)cc1Cl	0	0	59	0	0
Cc1ccnc(NS(=O)(=O)c2ccccc2)n1	0	0	0	0	0
Cc1ccc(CS(=O)(=O)CCC(=O)NCCCN2CCCC2=O)cc1	0	0	0	0	0
COc1ccc(Nc2nc(N)nc(COc3ccc(OC)cc3)n2)cc1	0	0	0	0	0
COc1ccc(OCc2cccc(C(=O)O)c2)cc1	0	0	98	97	0
COC(=O)c1cccc(NC(=O)NC2CCCN2S(=O)(=O)c2ccc(Cl)cc2)c1 (stereo unspecified)	0	0	0	54	0
CCc1cc(C(=O)Nc2ccccc2)cs1	0	0	76	0	0
COc1ccc(CN(CCCN2CCOCC2)S(=O)(=O)N(C)C)cc1OC	0	0	0	0	0
CCC(C)Oc1cccc(OCCCCN2C(=O)NC(C)(C)C2=O)c1 (stereo unspecified)	0	0	72	59	0
COc1cc2c(cc1NS(=O)(=O)N1CCCC1)oc1ccccc12	0	0	82	0	2
C=C(C)COc1ccc(-c2n[nH]c(C)c2-c2ccc(Br)cc2)c(O)c1	0	0	0	57	0
CC1CCCN(Cc2nc3c(c(=O)n(C)c(=O)n3C)n2CCCc2ccccc2)C1 (stereo unspecified)	0	0	0	62	0
O=C(O)C1CC(=O)N(Cc2ccc3c(c2)OCO3)C1 (stereo unspecified)	0	0	0	0	0
COC(=O)C1=C(C)NC2=C(C(=O)CCC2)C1c1cn(Cc2ccc(Cl)cc2Cl)nc1-c1ccccc1 (stereo unspecified)	0	0	53	73	0
CC(=O)Nc1nc(S(=O)(=O)c2ccc(C)cc2)c(Cl)s1	0	0	55	0	0
Nc1cc(=O)[nH]c(SCc2ccc(Cl)cc2)n1	0	0	0	0	0
Cn1c(SCc2ccccc2)nnc1-c1c[nH]c2ccccc12	0	0	0	0	0
CCOC(=O)C1CCCN(C(=O)C2c3ccccc3Oc3ccccc32)C1 (stereo unspecified)	0	0	97.1	63.6	0
CCN(CC)c1ccc(C(=O)OCC(=O)NC2CCCCC2C)cc1 (stereo unspecified)	0	0	0	0	0
CC(C)(C)OC(=O)N1CCC(C(=O)N[C@@H](Cc2ccccc2)C(=O)O)CC1	0	0	0	0	0
CCCCCCC(=O)N(O)C1CC(=O)N(c2ccc(Br)cc2)C1=O (stereo unspecified)	0	0	52	0	0
SMILES	CYP2C19 act	PLAP activator	CYP2C19 inhib	CYP2C9 inhib	CYP2C9 activ
COC(=O)c1cccc(Nc2cc(C)nc(-c3ccccc3O)n2)c1	0	0	0	0	0
COc1ccc(C)cc1S(=O)(=O)N(C)CC(=O)NC1CCCCC1	0	0	0	0	0
C=CCC1(O)CC(c2ccco2)NC(c2ccco2)C1CCC (stereo unspecified)	0	0	0	0	0
O=c1cc(-c2ccccc2)[nH]n1-c1nc2ccccc2[nH]1	0	2.1	0	56	0
O=[N+]([O-])c1ccc(Sc2cccc3cccnc23)cc1	0	0	83.6	0	0
CC(Sc1nc2ccccc2o1)C(=O)O (stereo unspecified)	0	0	0	0	0
N#C/C(=N\O)c1nc(-c2ccccc2)cs1	0	0	0	62.5!	0
COc1ccc(OC)c(NC(=O)c2ccc(CN3CCOCC3)cc2)c1	0	0	0	0	2
CCCCCOC(=O)c1ccc(NC(=O)c2ccco2)cc1	0	0	80	94	0
COC(=O)c1[nH]c2ccc(C)cc2c1NC(=O)CCN1CCN(C2CCCCC2)CC1	0	0	0	0	0
Cc1cc(OCC(=O)N2CCCC2)ccc1Cl	0	0	85	0	0
Cc1nc(C(=O)Nc2cccc(Cl)c2Cl)nn1-c1cc(OC(C)C)c(Cl)cc1Cl	0	0	0	82	0
O=C(/C=C/c1ccc(Cl)cc1)N1CCN(c2ccc(Cl)cc2[N+](=O)[O-])CC1	0	0	54	0	0
CCc1cc(C(=O)Cc2cnn(-c3ccccc3)c2)c(O)cc1O	0	0	55.2	0	0
NC(=O)CCCCC(=O)OCCCc1cccs1	0	0	0	0	0
CCCCNC(=O)c1ccccc1NC(=O)CCSc1ccccc1	0	0	93	81	0
Cc1ccccc1-c1cc(C(=O)Nc2sc(C)c(C)c2C(N)=O)c2ccccc2n1	0	0	69	98	0
COc1ccc(CC(NC(C)=O)C(=O)NC2CCN(C(=O)NCc3ccccc3)CC2)cc1OC (stereo unspecified)	0	0	0	0	0
N/C(COc1cccc(Cl)c1)=N\NS(=O)(=O)c1ccccc1	0	0	0	0	0
O=C(CCc1ccc(S(=O)(=O)NCCc2ccccc2)cc1)N1CCN(Cc2ccc3c(c2)OCO3)CC1	0	0	53	0	0
c1cc2nncn2nc1N1CCCC1	0	0	53	0	0
COc1ccc(-n2nnnc2-c2cnc(N3CCCC3)nc2C(F)(F)F)cc1	0	0	88	64	0
Cc1cc(CSc2ccccc2)ccc1NC(=O)c1ccc(Cl)c([N+](=O)[O-])c1	0	0	0	0	0
O=C(N/N=C\c1cn(-c2ccccc2)nc1-c1ccccc1)c1ccc2c(c1)OCO2	0	0	53.7	64.8	0
Cc1cc(C)c2cc3c(N)c(C(=O)N4CCc5ccccc5C4)sc3nc2c1	0	0	0	0	0
SMILES	CYP2C19 act	PLAP activator	CYP2C19 inhib	CYP2C9 inhib	CYP2C9 activ
CN(C)c1ccc(/C=C/C(=O)c2cccc(Br)c2)cc1	0	0	93	0	0
Cc1ccc(S(=O)(=O)c2c(C)nn(C(C)(C)C)c2OC(=O)C(C)(C)C)cc1	0	0	0	0	0
COc1cc(NC(=O)Cn2c(C)cc3ccccc3c2=O)cc(OC)c1OC	0	0	0	0	0
O=C1C(Cl)=C(N2CCOCC2)C(=O)N1c1ccccc1Cl	0	0	94	0	0
COc1ccc(C2=CC(c3ccc(OC)c(OC)c3)n3nnnc3N2)c(OC)c1 (stereo unspecified)	0	0	90	97	0
COc1ccc(N2CC(O)=C(c3nc(C)cs3)C2=N)cc1	0	2	0	0	0
COc1ccc(C2SCC(=O)N2c2c(C)n(C)n(-c3ccccc3)c2=O)cc1 (stereo unspecified)	0	0	0	0	0
O=C(O)CCCCCNS(=O)(=O)c1ccc(Cl)cc1	0	0	0	0	0
Nc1nc(CSc2nnnn2-c2ccc(Cl)cc2)nc(N2CCOCC2)n1	0	0	0	0	0
